Measured values from PubChem BioAssay (NCATS).
Results filed as inconclusive are left out. Calls of active or inactive are those of the source. Calls come from the whole dose curve; as a rule, active = well fitted cell-killing curve with a large enough effect; inconclusive = small, poorly fitted or top-dose-only effect, or effect the other way; inactive = no such curve, though single readings can be large or run the other way.

Legend:
[1] = Quantitative High-Throughput drug screen in 47 multiple myeloma cell lines against the NCATS MIPE library collection: OPM2_DSMZ cell viability assay (AID 1919872); conditions: OPM2 myeloma viability, CellTiter-Glo ATP luminescence, 48 h; series mostly up to 45.8 µM; note: nearly all actives have a fitted effect of over 30% in size
Outline: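 Approved and investigational drugs from MIPE 4.0 were added by pin tool to 500 cells per well. After 48 hours at 37C, ATP-based CellTiter-Glo luminescence indicated remaining viability.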

[2] = Quantitative High-Throughput drug screen in 47 multiple myeloma cell lines against the NCATS MIPE library collection: KMS11_JCRBsus cell viability assay (AID 1919873); conditions: KMS11 myeloma viability, CellTiter-Glo ATP luminescence, 48 h; series mostly up to 45.8 µM; note: nearly all actives have a fitted effect of over 50% in size
Outline: (§1)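 ATP-based luminescence (CellTiter-Glo, 5 min RT incubation) quantified surviving cells following two days' treatment with MIPE 4.0 agents at 37 °C, 5% CO2.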

[3] = Quantitative High-Throughput drug screen in 47 multiple myeloma cell lines against the NCATS MIPE library collection: XG6_PLB cell viability assay (AID 1919865); conditions: XG6 myeloma viability, CellTiter-Glo ATP luminescence, 48 h; series mostly up to 45.8 µM; note: nearly all actives have a fitted effect of over 40% in size
Outline: as §1

[4] = Quantitative High-Throughput drug screen in 47 multiple myeloma cell lines against the NCATS MIPE library collection: VP6_DJ cell viability assay (AID 1919867); conditions: ATP luminescence, 48 h; series mostly up to 45.8 µM; note: nearly all actives have a fitted effect of over 40% in size
Outline: as §1

[5] = Quantitative High-Throughput drug screen in 47 multiple myeloma cell lines against the NCATS MIPE library collection: UTMC2_PLB cell viability assay (AID 1919868); conditions: CellTiter-Glo ATP luminescence, 48 h; series mostly up to 45.8 µM; note: nearly all actives have a fitted effect of over 55% in size
Outline: as §1

[6] = Quantitative High-Throughput drug screen in 47 multiple myeloma cell lines against the NCATS MIPE library collection: RPMI8226_ATCC cell viability assay (AID 1919871); conditions: RPMI8226 myeloma viability, CellTiter-Glo ATP luminescence, 48 h; series mostly up to 45.8 µM; note: nearly all actives have a fitted effect of over 30% in size
Outline: as §1

[7] = Quantitative High-Throughput drug screen in 47 multiple myeloma cell lines against the NCATS MIPE library collection: KMS28BM_JCRB cell viability assay (AID 1919874); conditions: CellTiter-Glo ATP, 48 h; series mostly up to 45.8 µM; note: nearly all actives have a fitted effect of over 35% in size
Outline: as §1

[8] = Quantitative High-Throughput drug screen in 47 multiple myeloma cell lines against the NCATS MIPE library collection: PE2_PLB cell viability assay (AID 1919869); conditions: PE2_PLB myeloma cells viability, ATP luminescence, 48 h; series mostly up to 45.8 µM; note: nearly all actives have a fitted effect of over 35% in size
Outline: as §1

[9] = Quantitative High-Throughput drug screen in 47 multiple myeloma cell lines against the NCATS MIPE library collection: XG1_PLB cell viability assay (AID 1919866); conditions: CellTiter-Glo ATP, 48 h; series mostly up to 45.8 µM; note: nearly all actives have a fitted effect of over 35% in size
Outline: as §1

[10] = Quantitative High-Throughput drug screen in 47 multiple myeloma cell lines against the NCATS MIPE library collection: PCM6_Riken cell viability assay (AID 1919870); conditions: CellTiter-Glo ATP, 48 h; series mostly up to 45.8 µM; note: nearly all actives have a fitted effect of over 30% in size
Outline: as §1
Potency is the fitted concentration of half-maximal effect.

Row | SMILES | Potency [1] | Potency [2] | Potency [3] | Potency [4] | Potency [5] | Potency [6] | Potency [7] | Potency [8] | Potency [9] | Potency [10]
1 | CCCS(=O)c1ccc2nc(NC(=O)OC)[nH]c2c1 (centres undefined) | 23.5 µM (active) | 18.7 µM (active) | – | – | – | – | – | – | – | –
2 | O=C(O)c1cccnc1Nc1cccc(C(F)(F)F)c1 | inactive | inactive | inactive | 3.32 µM (active) | inactive | inactive | inactive | – | – | –
3 | CCCc1cc(=O)[nH]c(=S)[nH]1 | inactive | inactive | – | inactive | – | inactive | – | inactive | – | –
4 | CCOC(=O)C1=C[C@@H](OC(CC)CC)[C@H](NC(C)=O)[C@@H](N)C1 | inactive | inactive | inactive | inactive | – | inactive | inactive | inactive | – | –
5 | Cc1ccc(C(=O)c2cc(O)c(O)c([N+](=O)[O-])c2)cc1 | inactive | – | 23.5 µM (active) | – | 26.4 µM (active) | – | inactive | 23.5 µM (active) | – | –
6 | Nc1nc(Cl)nc2c1ncn2[C@H]1C[C@H](O)[C@@H](CO)O1 | inactive | 5.26 µM (active) | 0.935 µM (active) | 3.72 µM (active) | 2.35 µM (active) | inactive | 4.18 µM (active) | 14.8 µM (active) | – | –
7 | CCCCC(CC)COC(=O)C(C#N)=C(c1ccccc1)c1ccccc1 (centres undefined) | inactive | inactive | – | inactive | – | – | inactive | inactive | inactive | –
8 | C[C@]12CCC(=O)C=C1CC[C@@H]1[C@H]2[C@@H](O)C[C@@]2(C)[C@H]1CC[C@]2(O)C(=O)CO | inactive | 0.187 µM (active) | 18.7 µM (active) | 14.8 µM (active) | – | 0.418 µM (active) | inactive | – | – | –
9 | COC1=C(OC)C(=O)C(CCCCCCCCCCO)=C(C)C1=O | inactive | 14.8 µM (active) | 20.9 µM (active) | 14.8 µM (active) | 26.4 µM (active) | inactive | – | – | – | 16.6 µM (active)
10 | CN(C)[C@@H](CCOc1cccc2ccccc12)c1ccccc1 | – | 23.5 µM (active) | – | 26.4 µM (active) | – | 16.6 µM (active) | 18.7 µM (active) | 23.5 µM (active) | 16.6 µM (active) | –
11 | CC(C)c1nc(CN(C)C(=O)N[C@H](C(=O)N[C@@H](Cc2ccccc2)C[C@H](O)[C@H](Cc2ccccc2)NC(=O)OCc2cncs2)C(C)C)cs1 | 20.9 µM (active) | – | inactive | – | – | – | – | – | – | inactive
12 | Clc1ccc(C(Cn2ccnc2)OCc2c(Cl)cccc2Cl)c(Cl)c1 (centres undefined) | – | – | 26.4 µM (active) | 16.6 µM (active) | – | – | – | – | – | 14.8 µM (active)
13 | Cn1c(NCCN(CCO)CCCc2ccc([N+](=O)[O-])cc2)cc(=O)n(C)c1=O | inactive | – | 20.9 µM (active) | 18.7 µM (active) | – | inactive | – | – | – | –
14 | C[C@@H](c1ncncc1F)[C@](O)(Cn1cncn1)c1ccc(F)cc1F | inactive | inactive | 5.26 µM (active) | – | – | – | – | inactive | – | –
15 | Cc1c(C(=O)NN2CCCCC2)nn(-c2ccc(Cl)cc2Cl)c1-c1ccc(Cl)cc1 | – | 23.5 µM (active) | 26.4 µM (active) | – | 20.9 µM (active) | – | 23.5 µM (active) | – | – | –
16 | CN(C)C(=O)[C@H](O)[C@H](Cc1ccccc1)NC(=O)c1cc2cc(Cl)ccc2[nH]1 | 14.8 µM (active) | 16.6 µM (active) | – | 7.43 µM (active) | 3.32 µM (active) | – | – | 2.64 µM (active) | – | 8.33 µM (active)
17 | CC(=O)N1CCN(c2ccc(OC[C@H]3CO[C@](Cn4ccnc4)(c4ccc(Cl)cc4Cl)O3)cc2)CC1 | 18.7 µM (active) | 18.7 µM (active) | – | 11.8 µM (active) | inactive | – | – | 14.8 µM (active) | 13.2 µM (active) | –
18 | COc1cc(C(C)=O)ccc1OCCCN1CCC(c2noc3cc(F)ccc23)CC1 | inactive | – | – | 16.6 µM (active) | – | 13.2 µM (active) | 5.9 µM (active) | – | – | 18.7 µM (active)
